# “And” between values parts separate entries of the source, which are not always exact repeats. Equal values may be shown once. Inconclusive results are not listed. The source made the active and inactive calls. Unless noted, no rule for the calls is given here.
# Experiments:
# [1] = modulation of C. elegans fzo-1 (AID 1259413);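 also: fzo-1 mutant C. elegans worms in liquid wells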; conditions: C. elegans fzo-1 modulator screen, mean read-out; stronger effect = higher value
# [2] = EMT-state selective cytotoxicity in co-culture – imaging, PC-3E GFP, TEM4-18 mCherry, primary screen (AID 1345086;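 active = compounds killing one labelled cell type while sparing the other, by normalised counts and ratio limits, not self-fluorescent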;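 as to all read-outs here: cells exposed to compound for 72 h before imaging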;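 as to red/green cell ratio (normalised): normalised mesenchymal count divided by normalised epithelial count so high means epithelial killing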); conditions: PC-3E GFP / TEM4-18 mCherry co-culture, imaging cell counts, at 1 µM; for red/green cell ratio (normalised): actives lie on both sides, counts scaled to control wells, 1 = unselective
# [3] = test system: Aerobactin synthetase IucA (Klebsiella pneumoniae); test: inhibition of K. pneumoniae IucA enzyme – biochemical, Tocris library, absorbance (AID 1345561); conditions: purified IucA enzyme assay, absorbance (OD) read-out; stronger effect = lower value;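 tested at 8 µM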;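 also: 100% = enzyme without compound and 0% = no enzyme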
# [4] = viability loss in pontine glioma line – cell-based, SU-DIPG-XVII, MIPE5.0, CellTiter-Glo, qHTS, dose response (AID 1347060; cut-off not given, nearly all actives have AC50 up to about 26 µM); conditions: CellTiter-Glo ATP luminescence
# [5] = viability loss in pontine glioma line – cell-based, SU-DIPG-XIII, MIPE4.0, CellTiter-Glo, qHTS, dose response (AID 1347061; cut-off not given, nearly all actives have AC50 up to about 37 µM;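 also: cells exposed to compound for 48 hours before readout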); conditions: CellTiter-Glo ATP luminescence
# [6] = viability loss in pontine glioma line – cell-based, JHH-DIPG-1, MIPE4.0, CellTiter-Glo, qHTS, dose response (AID 1347062; cut-off not given, nearly all actives have AC50 up to about 27 µM); conditions: JHH-DIPG-1 viability, CellTiter-Glo ATP luminescence
# [7] = viability loss in pontine glioma line – cell-based, SU-DIPG-IV, MIPE4.0, CellTiter-Glo, qHTS, dose response (AID 1347063; cut-off not given, nearly all actives have AC50 up to about 30 µM;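 also: compound exposure lasted 48 hours before the viability readout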); conditions: CellTiter-Glo ATP luminescence
# [8] = viability loss in pontine glioma line – cell-based, SU-DIPG-XIII, MIPE5.0, CellTiter-Glo, qHTS, dose response (AID 1347064; cut-off not given, nearly all actives have AC50 up to about 23 µM); conditions: CellTiter-Glo ATP luminescence
# [9] = measured here: epithelial PC-3E GFP cell survival
# [10] = measured here: mesenchymal TEM4-18 mCherry cell survival
compound,measurement,setting,value
CC(C)(O)c1ccccc1CC[C@@H](SCC1(CC(=O)O)CC1)c1cccc(/C=C/c2ccc3ccc(Cl)cc3n2)c1,mean signal,[1],259 (inactive)
C[C@H](NC(CCc1ccccc1)C(=O)O)C(=O)N1CCC[C@H]1C(=O)O (stereo partly drawn),mean signal,[1],226 (inactive)
CC(=O)Nc1ccc(CC(=O)O)cc1,mean signal,[1],292 (inactive)
Cn1nnc2c(C(N)=O)ncn2c1=O,mean signal,[1],230 (inactive)
same,red/green cell ratio (normalised),[2],1.08 (inactive)
same,normalised cell number,[2]; [9],1.03
same,normalised cell number,[2]; [10],1.11
same,remaining activity,[3],102% (inactive)
same,outcome,[4],inactive
same,outcome,[5],inactive
same,outcome,[6],inactive
same,outcome,[7],inactive
same,outcome,[8],inactive
CC(C)NCC(O)COc1ccc(CCOCC2CC2)cc1 (stereo not drawn),mean signal,[1],281 (inactive)
same,red/green cell ratio (normalised),[2],0.81 (inactive)
same,normalised cell number,[2]; [9],1.26
same,normalised cell number,[2]; [10],1.02
same,remaining activity,[3],100% (inactive)
same,outcome,[4],inactive
same,outcome,[5],inactive
same,outcome,[6],inactive
same,outcome,[7],inactive
same,outcome,[8],inactive
CC(Oc1c(Cl)cccc1Cl)C1=NCCN1 (stereo not drawn),mean signal,[1],295 (inactive)
same,red/green cell ratio (normalised),[2],1.37 (inactive)
same,normalised cell number,[2]; [9],0.85
same,normalised cell number,[2]; [10],1.17
C[C@H]1COc2c(C3(N)CC3)c(F)cc3c(=O)c(C(=O)O)cn1c23,mean signal,[1],269 (inactive)
same,red/green cell ratio (normalised),[2],1.3 (inactive) and 0.88 (inactive)
same,normalised cell number,[2]; [9],0.98 and 1.07
same,normalised cell number,[2]; [10],1.28 and 0.94
C[n+]1ccccc1/C=N/O,mean signal,[1],252 (inactive)
same,red/green cell ratio (normalised),[2],0.85 (inactive)
same,normalised cell number,[2]; [9],1.37
same,normalised cell number,[2]; [10],1.16
O=C(NCCN1CCOCC1)c1ccc(Cl)cc1,mean signal,[1],247 (inactive)
same,red/green cell ratio (normalised),[2],0.88 (inactive)
same,normalised cell number,[2]; [9],0.89
same,normalised cell number,[2]; [10],0.79
Nc1nc2c(ncn2CCC(CO)CO)c(=O)[nH]1,mean signal,[1],282 (inactive)
same,red/green cell ratio (normalised),[2],1 (inactive)
same,normalised cell number,[2]; [9],0.96
same,normalised cell number,[2]; [10],0.96
CN1CCCCC1CCN1c2ccccc2Sc2ccc(S(C)=O)cc21 (stereo not drawn),mean signal,[1],243 (inactive)
same,red/green cell ratio (normalised),[2],1.05 (inactive)
same,normalised cell number,[2]; [9],1.11
same,normalised cell number,[2]; [10],1.16
CC(=O)NS(=O)(=O)c1ccc(N)cc1,mean signal,[1],275 (inactive)
same,red/green cell ratio (normalised),[2],1.56 (inactive)
same,normalised cell number,[2]; [9],0.84
same,normalised cell number,[2]; [10],1.31
CCc1oc2ccccc2c1C(=O)c1cc(Br)c(O)c(Br)c1,mean signal,[1],252 (inactive)
same,red/green cell ratio (normalised),[2],0.88 (inactive)
same,normalised cell number,[2]; [9],1.08
same,normalised cell number,[2]; [10],0.95
CN1CCN(c2c(F)cc3c(=O)c(C(=O)O)cn4c3c2SCC4)CC1,mean signal,[1],251 (inactive)
same,red/green cell ratio (normalised),[2],1.06 (inactive) and 1.18 (inactive)
same,normalised cell number,[2]; [9],1.01 and 0.81
same,normalised cell number,[2]; [10],1.07 and 0.95
CCc1nn(CCCN2CCN(c3cccc(Cl)c3)CC2)c(=O)n1CCOc1ccccc1,mean signal,[1],239 (inactive)
same,red/green cell ratio (normalised),[2],1.11 (inactive)
same,normalised cell number,[2]; [9],0.96
same,normalised cell number,[2]; [10],1.06
same,remaining activity,[3],104% (inactive)
OCCOCCN1CCN(C2=Nc3ccccc3Sc3ccccc32)CC1,mean signal,[1],248 (inactive)
same,red/green cell ratio (normalised),[2],0.87 (inactive)
same,normalised cell number,[2]; [9],1.08
same,normalised cell number,[2]; [10],0.94
Cc1cccc(C)c1NC(=O)C(C)N (stereo not drawn),mean signal,[1],270 (inactive)
same,red/green cell ratio (normalised),[2],0.66 (inactive)
same,normalised cell number,[2]; [9],1.32
same,normalised cell number,[2]; [10],0.88
CCN(CC)CCNC(=O)c1cc(Cl)c(N)cc1OC,mean signal,[1],245 (inactive)
same,red/green cell ratio (normalised),[2],1.02 (inactive)
same,normalised cell number,[2]; [9],1.09
same,normalised cell number,[2]; [10],1.12
Clc1ccc2c(c1)CCc1cccnc1C2=C1CCNCC1,mean signal,[1],228 (inactive)
same,red/green cell ratio (normalised),[2],0.84 (inactive) and 1.39 (inactive)
same,normalised cell number,[2]; [9],1.16 and 0.83
same,normalised cell number,[2]; [10],0.98 and 1.15
CCOC(=O)OC(C)OC1=C(C(=O)Nc2ccccn2)N(C)S(=O)(=O)c2ccccc21 (stereo not drawn),mean signal,[1],259 (inactive)
same,red/green cell ratio (normalised),[2],1.19 (inactive)
same,normalised cell number,[2]; [9],0.84
same,normalised cell number,[2]; [10],1
CCN1CCCC1CNC(=O)c1cc(S(=O)(=O)CC)c(N)cc1OC (stereo not drawn),mean signal,[1],235 (inactive)
same,red/green cell ratio (normalised),[2],1.01 (inactive)
same,normalised cell number,[2]; [9],0.89
same,normalised cell number,[2]; [10],0.9
same,remaining activity,[3],104% (inactive)
same,outcome,[4],inactive
same,outcome,[5],inactive
same,outcome,[6],inactive
same,outcome,[7],inactive
same,outcome,[8],inactive
COc1ccc(C(=O)NCc2ccc(OCCN(C)C)cc2)cc1OC,mean signal,[1],262 (inactive)
same,red/green cell ratio (normalised),[2],0.88 (inactive)
same,normalised cell number,[2]; [9],1.24
same,normalised cell number,[2]; [10],1.1
COC(=O)C1=C(C)NC(C)=C(C(=O)OCC(C)C)C1c1ccccc1[N+](=O)[O-] (stereo not drawn),mean signal,[1],228 (inactive)
same,red/green cell ratio (normalised),[2],0.97 (inactive)
same,normalised cell number,[2]; [9],1.11
same,normalised cell number,[2]; [10],1.08
CCN1CCN(c2cc3c(cc2F)c(=O)c(C(=O)O)cn3C2CC2)CC1,mean signal,[1],280 (inactive)
same,red/green cell ratio (normalised),[2],1.09 (inactive)
same,normalised cell number,[2]; [9],1.12
same,normalised cell number,[2]; [10],1.23
NC1CCN(c2nc3c(cc2F)c(=O)c(C(=O)O)cn3-c2ccc(F)cc2F)C1 (stereo not drawn),mean signal,[1],292 (inactive)
same,red/green cell ratio (normalised),[2],0.9 (inactive)
same,normalised cell number,[2]; [9],1.14
same,normalised cell number,[2]; [10],1.02
CC[N+](C)(CC)CCOC(=O)C(O)(c1ccccc1)C1CCCCC1 (stereo not drawn),mean signal,[1],260 (inactive)
same,red/green cell ratio (normalised),[2],0.95 (inactive)
same,normalised cell number,[2]; [9],1.13
same,normalised cell number,[2]; [10],1.07
Cc1ncc([N+](=O)[O-])n1CC(O)CCl (stereo not drawn),mean signal,[1],246 (inactive)
same,red/green cell ratio (normalised),[2],1.07 (inactive)
same,normalised cell number,[2]; [9],1.1
same,normalised cell number,[2]; [10],1.18
Oc1c(Cl)cc(Cl)c(Cl)c1Cc1c(O)c(Cl)cc(Cl)c1Cl,mean signal,[1],211 (inactive)
same,red/green cell ratio (normalised),[2],0.64 (inactive)
same,normalised cell number,[2]; [9],0.83
same,normalised cell number,[2]; [10],0.53
Nc1nc(N)nc(-c2cc(Cl)ccc2Cl)n1,mean signal,[1],297 (inactive)
same,red/green cell ratio (normalised),[2],1.01 (inactive)
same,normalised cell number,[2]; [9],1.08
same,normalised cell number,[2]; [10],1.09
same,remaining activity,[3],103% (inactive)
same,outcome,[4],inactive
same,outcome,[5],inactive
same,outcome,[6],inactive
O=C1CC2(CCCC2)CC(=O)N1CCCCN1CCN(c2ncccn2)CC1,mean signal,[1],228 (inactive)
same,red/green cell ratio (normalised),[2],1.04 (inactive)
same,normalised cell number,[2]; [9],1.05
same,normalised cell number,[2]; [10],1.09
same,remaining activity,[3],109% (inactive)
CC1CCN(CCCC(=O)c2ccc(F)cc2)CC1,mean signal,[1],246 (inactive)
same,red/green cell ratio (normalised),[2],0.9 (inactive)
same,normalised cell number,[2]; [9],0.97
same,normalised cell number,[2]; [10],0.88
same,remaining activity,[3],103% (inactive)
c1cnc(N2CCN(Cc3ccc4c(c3)OCO4)CC2)nc1,mean signal,[1],255 (inactive)
same,red/green cell ratio (normalised),[2],1.12 (inactive)
same,normalised cell number,[2]; [9],0.85
same,normalised cell number,[2]; [10],0.96
same,remaining activity,[3],119% (inactive)
O=C(CCNNC(=O)c1ccncc1)NCc1ccccc1,mean signal,[1],273 (inactive)
same,red/green cell ratio (normalised),[2],1.02 (inactive)
same,normalised cell number,[2]; [9],1.02
same,normalised cell number,[2]; [10],1.04
CCOC(=O)C1=C(C)NC(C)=C(C(=O)OC)C1c1cccc(Cl)c1Cl (stereo not drawn),mean signal,[1],217 (inactive)
same,red/green cell ratio (normalised),[2],1.08 (inactive)
same,normalised cell number,[2]; [9],1.11
same,normalised cell number,[2]; [10],1.2

# Reference: PubChem BioAssay
